Sm TGR inh = S. mansoni TGR enzyme inhibition. Potency, µM (highest dose often 114 µM), without a hit: at the top dose activity change, negative = inhibition, usual class: inhibitors. AID 485364. hit rate 3% among 360,000. purified TGR, DTNB reduction, TNB absorbance 405 nm. Q962Y6; also: potency is read from the fitted curve at half-maximal effect; % is scaled to controls: 0 for no effect and ±100 for the full control effect; nearly all actives have a fitted effect of over 60% in size
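Kinetic colorimetric format: TGR-catalysed, NADPH-driven DTNB reduction monitored via TNB absorbance. Enzyme dispensed at 20 nM; compound exposure 15 min at room temperature before reaction start.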
NS1 function inh = influenza NS1 inhibition. hit rate 0.4% among 270,000. Potency, µM (highest dose often 46.1 µM), without a hit: at the highest dose activity, positive = more growth; calls by dose curve; also: potency is read from the fitted curve at half-maximal effect; actives are rising curves; nearly all actives have a fitted effect of over 50% in size
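Growth recovery, yeast-based: influenza A NS1 expressed in S. cerevisiae causes slow growth, and suppressors are detected by OD600. The parent strain without NS1 is used as positive control.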
Shiga inhibitor = inhibitors of Shiga toxin in Vero cells | inhibition, % at 38.7 µM | hit rate 9.2% among 290,000 | Vero cells, Shiga toxin protein synthesis inhibition reporter; in the data active = inhibition mostly above about 28%, no sharp cut-off; inactive = mostly below about 43%; also: 0% is about no effect
Pf growth 48h = P. falciparum growth inhibition at 48 hours (one generation) | P. falciparum luciferase growth in erythrocytes, 48 h | Potency, µM (doses to about 28.7 µM), without a hit: at the top dose activity change, negative = inhibition, hits mostly inhibitors | hit rate 5.9% among 310,000; also: potency is read from the fitted curve at half-maximal effect; % is scaled to controls: 0 for no effect and ±100 for the full control effect
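Luminescence readout; reporter = integrated firefly luciferase in P. falciparum. RBC culture at 2% hematocrit, 0.1% parasitemia final, 37 C/5% CO2; decreased signal taken as growth inhibition.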
Cycloheximide cs = counter-screen hit for Shiga toxin inhibitors, cycloheximide. max response, %. AID 2314. cell reporter, cycloheximide protein synthesis inhibition counterscreen. hit rate 12% among 300,000; in the data active = max response mostly above about 13%, no sharp cut-off; inactive = mostly below about 14%; also: read at 38.3 µM for the half of the compounds with a filed dose; 0% is about no effect
Pf growth 96h = P. falciparum growth inhibition at 96 hour, primary screen for plastid delayed-death inhibitors. P. falciparum luciferase reporter growth, 96 h. AID 504834. Potency, µM (titrated, usually from 28.7 µM), for the others: top-dose activity change, negative = inhibition, hits mostly inhibitors. hit rate 6.9% among 320,000; also: potency is read from the fitted curve at half-maximal effect; % is scaled to controls: 0 for no effect and ±100 for the full control effect
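Cell-based qHTS: luciferase-tagged P. falciparum in erythrocytes (2% hematocrit, 0.05% parasitemia final) incubated with compounds for 96 hours, 37 C, 5% CO2; luciferase detection reagent then added and luminescence measured.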
The depositor's hits bear a star; i = inactive; ? = inconclusive; / = no result given; ! = not confirmed by another sample; [ ] = dose if it differs, or a comment. Sampled rows, rich in hits. Any-hit rate of the full collection: about 21%. Unless noted, calls follow the shape of the dose curve; as a rule, active = well fitted curve in the direction sought with a large enough effect; inconclusive = small, poorly fitted or top-dose-only effect, or another doubt; inactive = no such curve, though single readings can be large; an effect the other way counts as inactive or inconclusive.

SMILES | Sm TGR inh | NS1 function inh | Shiga inhibitor | Pf growth 48h | Cycloheximide cs | Pf growth 96h
CCOC(=O)C1CCCN(C(=O)CN2C(=O)C(CC)Oc3ccc(C)cc32)C1 (stereo not drawn) | -19.1% | -3.4% | -3.2 | -12.3% | -1.1 | 13.1µM*
CN(C)c1ccc(CN(C(=O)c2ccco2)C2CCS(=O)(=O)C2)cc1 (stereo not drawn) | -1.6% | 2.7% | 7.7 | 55.6% | -2.5 | 5.22µM*
COCCCN1C(=O)c2ccc(C(=O)NCc3ccco3)cc2C1=O | 28.2µM* | 1.0% | 45.3 | 3.7% | 29.2* | 9.0%
CC(=O)Nc1ccc(S(=O)(=O)NCc2ccc3c(c2)CCN3C(C)=O)cc1 | 2.6% | / | / | / | / | /
COc1ccc(-c2nc(C)c(CCNC(=O)C(=O)Nc3c(C)cccc3C)s2)cc1OC | 1.4% | / | / | / | / | /
c1ccc2[nH]c3cc4ncnc4cc3nc2c1 | -0.5% | -18.4% | 35.8* | 62.3% | 27.6* | 8.6%
c1ccc(OCCOc2cccc3cccnc23)cc1 | 8.9% | -2.7% | 68.3* | 50.1% | 33.2* | 10.4µM*
CCN(CC)S(=O)(=O)c1ccc2c(c1)nc(SCC(=O)N1CCOCC1)n2-c1ccccc1OC | 8.7% | 16.7% | -13.1 | ? | 10.8 | 11.7µM*
Cc1nc2ccccn2c1C(=O)NC1CCCc2ccccc21 (stereo not drawn) | 12.7% | -5.1% | 2.5 | 9.28µM* | -1.5 | ?
COc1cccc(-c2nn(-c3ccccc3)cc2CNC(C)Cn2cncn2)c1 (stereo not drawn) | 24.0% | -8.2% | 111.0* | 36.3% | 33.6* | 10.4µM*
COc1ccc(CNC(=O)c2sccc2-c2ccccc2)cc1OC | 3.2% | -0.5% | -15.6 | -1.4% | -2.8 | ?
COc1ccc(-c2ccc(SCc3cccnc3)nn2)cc1OC | -8.3% | / | 38.6 | 2.2% | 19.1* | ?
CCOc1ccccc1NC(=O)CSc1ccc2nnc(CCNS(=O)(=O)c3ccccc3)n2n1 | 15.3% | / | / | / | / | /
COc1ccc(OC)c(Nc2ncnc3c2cnn3-c2ccccc2)c1 | -0.6% | -44.7% | 43.9 | 1.6% | 21.2* | 21.9%
O=C(Nc1cccc(Br)c1)N1CCN2CCCCC2C1 (stereo not drawn) | 3.6% | / | / | / | / | /
Cc1ccc(NC(=O)c2csnn2)c(C)c1 | -1.5% | -1.1% | 31.5 | 47.4% | 21.6* | -8.0%
COc1ccc2c(c1)S/C(=C\C(=O)c1ccncc1)N2C | -2.2% | -137.2% | 109.8* | 80.0% | 46.7* | 23.2%
CC(=O)NC1C(OCc2ccccc2)OC2COC(C)(C)OC2C1O (stereo not drawn) | / | -0.6% | 19.1 | 8.0% | -1.2 | 49.6%
Cc1cc2cc(CNC(=S)Nc3ccc(OC(F)F)cc3)ccc2[nH]1 | -24.5% | ? | -3.6 | -26.0% | -3.0 | -13.2%
COc1cc(NC(=O)c2ccccc2-n2cnnn2)cc(OC)c1 | -2.1% | / | / | -13.3% | / | 19.7%
Cc1nc(=O)c(-c2ccccc2)c(C)n1-c1ccc(C(=O)O)cc1 | -15.3% | -3.8% | 23.2 | -22.7% | -3.5 | 1.65µM*
COc1ccccc1-c1nn2c(=O)cc(CN3CCN(S(=O)(=O)c4ccc(C)cc4)CC3)nc2s1 | 5.4% | / | / | / | / | /
Cc1cccn2c(CNCCCn3ncc4ccccc43)c(C(=O)N3CCCCC3)nc12 | 0.0% | -0.7% | -7.4 | ? | -1.6 | 14.7µM*
COc1ccc(-c2ccc(=O)n(Cc3c(F)cccc3Cl)n2)cc1 | 10.2% | -39.2% | 48.3* | 11.8% | 22.5* | -21.8%
CCc1ccc(OCC(=O)NCC(c2ccc(Cl)cc2)N2CCOCC2)cc1 (stereo not drawn) | 5.8% | / | / | / | / | /
SMILES | Sm TGR inh | NS1 function inh | Shiga inhibitor | Pf growth 48h | Cycloheximide cs | Pf growth 96h
NS(=O)(=O)c1ccc(CCNc2nc3c(-c4cccc(F)c4)nnn3c3ccc(Cl)cc23)cc1 | 2.0% | / | / | / | / | /
COc1ccc(CNC(=O)c2ccc(C(C)(C)C)cc2)cc1 | 9.4% | 4.7% | 91.2* | 97.1% | 64.4* | 145.9%
S=c1nc[nH]c2nc[nH]c12 | 15.8µM*! | -6.0% | 3.1 | ? | -1.9 | ?
Cc1ccc(C(=O)N2CC=C(c3ccccc3)CC2)o1 | 28.2µM* | / | / | 13.1µM* | / | -4.7%
CCC(C)C(=O)Nc1nc(C)c(-c2csc(Nc3ccccc3OC)n2)s1 (stereo not drawn) | -29.7% | 19.7% | -13.5 | 9.28µM* | -3.7 | 11.7µM*
C/C(=N\Nc1nc(C)cc(-c2ccccc2)n1)c1ccc(F)cc1 | 27.2% | 2.3% | 10.6 | ? | 7.2 | -12.7%
CCc1cccc(OCC(=O)Nc2ccccc2N2CCCC2)c1 | -0.1% | / | / | ? | / | ?
Cn1c(C(=O)N2COCC2(C)C)cc2c(=O)n3ccccc3nc21 | -1.1% | -18.6% | 74.8* | 84.9% | 35.0* | -13.2%
CCC(=O)Nc1nc2ccc([N+](=O)[O-])cc2s1 | 14.3% | -54.8% | 13.6 | 81.2% | 10.1 | 45.6%
CCn1c(SCC(=O)Nc2ccc(C(C)=O)cc2)nc2nc3c(cc2c1=O)CCCC3 | 9.0% | 19.5% | 45.6* | ? | 26.5* | ?
Cc1ccc(-n2nc3c(=O)n(CCCC(=O)NCCc4ccccc4)nc(C)c3c2C)cc1 | 4.4% | 22.0% | 9.7 | ? | 9.9 | ?
CC(=O)Oc1cccc(N2C(=O)C3C(C2=O)C2C=CC3C23CC3)c1 (stereo not drawn) | 39.8µM* | ? | -4.3 | 4.8% | 0.8 | 80.4%
Cc1cccc(Cn2c(C)nc3ccc([N+](=O)[O-])cc3c2=O)c1 | 10.2% | 20.0% | 25.5 | 6.7% | 1.3 | -10.2%
CC1(C)CC(=O)C(C(C2=C(O)CC(C)(C)CC2=O)c2cccc(O)c2)C(=O)C1 (stereo not drawn) | ? | -33.1% | 27.1 | ? | 8.9 | -5.6%
CN(C)c1ccc(/C=N/NC(=S)NCc2ccco2)cc1 | -13.2% | 5.5% | 23.4* | 23.1% | 16.1 | 56.1%
COC(=O)c1ccccc1NC(=O)Cn1c(=O)n(Cc2ccccc2)c(=O)c2c(C)c(C)sc21 | -12.7% | 5.1% | -12.0 | ? | -1.3 | ?
C=CCn1c(SCn2nnc3ccccc3c2=O)nc2scc(-c3cccs3)c2c1=O | -1.4% | ? | 12.0 | 13.8% | 6.9 | 2.94µM*
CC(=O)Nc1ccc(S(=O)(=O)Nc2nc3ccccc3s2)cc1 | -13.2% | 0.5% | -23.9 | 9.8% | 5.1 | /
Cc1cccc(NC(=O)Nc2ccccn2)c1C | 3.3% | -0.2% | 47.3 | 88.5% | 10.8 | 78.8%
CCN(CC(=O)NC(C)(C)C)C(=O)C(c1ccccc1)c1ccccc1 | 0.0% | / | -1.5 | -9.1% | 0.8 | -5.9%
CCOc1ccc2nc(N3CCCC(C(=O)Nc4ccc(OC)cc4)C3)sc2c1 (stereo not drawn) | -3.1% | / | / | / | / | /
CCOc1ccc(NC(=O)COc2cccc3c2CCN(Cc2cccnc2)C3=O)cc1 | -2.8% | 4.5% | -15.7 | 11.7µM* | -0.3 | ?

Compound activity as filed in PubChem BioAssay.
